Data reported in PubChem BioAssay.
For some assays here: Potency and affinity values are given separately. The source made the active and inactive calls. Unless noted, no rule for the calls is given here.

Experiments:
[1] = antimalarial activity against Dd2 strain (AID 2302;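 active = growth inhibition above 50% at the single 2 µM test dose, taken to imply half-maximal potency below 2 µM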;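 also: 0% = DMSO untreated growth and 100% = chloroquine plus artemisinin killed control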); conditions: P. falciparum Dd2 in RBCs, LDH growth readout, 72 h; at 2 µM; active compounds read high
[2] = HepG2 cytotoxicity, primary screen, cytotoxicity control for P. falciparum antimalarial project, cell-based, ATP luminescence (AID 2303;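 active = inhibition above 50%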;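 also: 0% = DMSO wells and 100% = digitonin-killed cells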); conditions: HepG2 viability, 24-48 h, at 10 µM, active compounds read high
[3] = target: L-lactate dehydrogenase (Plasmodium falciparum (isolate CDC / Honduras)) (UniProt Q27743); assay: PfLDH activity inhibition – cell lysate, 3D7 strain, counter-screen for P. falciparum growth inhibition project (AID 2304);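 also: 0% = vehicle and 100% = reference inhibitor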; conditions: P. falciparum 3D7 crude extract, LDH APAD/NBT absorbance; at 2 µM; active compounds read high
L-lactate dehydrogenase (Plasmodium falciparum (isolate CDC / Honduras)), sequence (Q27743 whole entry, looked up): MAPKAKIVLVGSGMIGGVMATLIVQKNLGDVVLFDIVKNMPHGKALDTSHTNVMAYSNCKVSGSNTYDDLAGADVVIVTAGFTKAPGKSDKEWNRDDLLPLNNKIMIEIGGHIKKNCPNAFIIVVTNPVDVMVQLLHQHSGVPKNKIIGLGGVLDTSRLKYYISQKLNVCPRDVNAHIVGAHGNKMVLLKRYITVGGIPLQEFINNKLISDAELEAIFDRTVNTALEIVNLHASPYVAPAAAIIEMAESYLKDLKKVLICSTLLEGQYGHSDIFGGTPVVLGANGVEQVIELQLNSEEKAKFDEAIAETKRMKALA

[4] = inhibition of 3D7 malaria parasite growth – strain 3D7 (AID 2306);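 also: 0% = DMSO wells and 100% = chloroquine plus artemisinin control wells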; conditions: P. falciparum 3D7 erythrocytic growth, LDH absorbance, 72 h; at 2 µM; active compounds read high
[5] = target: Calcium-dependent protein kinase 1 (Plasmodium falciparum (isolate 3D7)) (UniProt P62344); assay: PfCDPK1 kinase inhibitors, biochemical, TCAMS library (AID 1159585; cut-off not given, nearly all actives have IC50 up to about 0.98 µM;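 also: inhibitors leave more ATP so luminescence rises with inhibition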); conditions: recombinant PfCDPK1, Kinase-Glo ATP depletion luminescence
Calcium-dependent protein kinase 1 (Plasmodium falciparum (isolate 3D7)), sequence (P62344 whole entry, looked up): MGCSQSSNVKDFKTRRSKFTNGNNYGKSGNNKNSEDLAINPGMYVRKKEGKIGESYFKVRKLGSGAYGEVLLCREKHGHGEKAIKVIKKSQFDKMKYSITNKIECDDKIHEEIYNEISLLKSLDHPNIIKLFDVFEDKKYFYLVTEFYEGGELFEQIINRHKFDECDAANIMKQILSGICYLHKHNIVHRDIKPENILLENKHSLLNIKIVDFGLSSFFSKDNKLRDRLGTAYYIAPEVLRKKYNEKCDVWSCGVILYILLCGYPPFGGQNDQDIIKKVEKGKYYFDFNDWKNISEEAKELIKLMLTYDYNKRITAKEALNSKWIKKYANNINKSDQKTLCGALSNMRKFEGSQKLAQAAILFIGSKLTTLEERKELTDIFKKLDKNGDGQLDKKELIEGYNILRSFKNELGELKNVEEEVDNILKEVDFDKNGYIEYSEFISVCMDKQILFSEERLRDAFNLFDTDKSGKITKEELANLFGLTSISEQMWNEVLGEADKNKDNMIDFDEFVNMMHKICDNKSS

[6] = target: Plasmodium falciparum protein kinase 6 (PK6, PF3D7_1337100) (UniProt Q8IDW1); assay: PfPK6 kinase inhibitors, biochemical, TCAMS library (AID 1159586); conditions: recombinant PfPK6, Kinase-Glo ATP depletion luminescence
Plasmodium falciparum protein kinase 6 (PK6, PF3D7_1337100), sequence (Q8IDW1 1-305): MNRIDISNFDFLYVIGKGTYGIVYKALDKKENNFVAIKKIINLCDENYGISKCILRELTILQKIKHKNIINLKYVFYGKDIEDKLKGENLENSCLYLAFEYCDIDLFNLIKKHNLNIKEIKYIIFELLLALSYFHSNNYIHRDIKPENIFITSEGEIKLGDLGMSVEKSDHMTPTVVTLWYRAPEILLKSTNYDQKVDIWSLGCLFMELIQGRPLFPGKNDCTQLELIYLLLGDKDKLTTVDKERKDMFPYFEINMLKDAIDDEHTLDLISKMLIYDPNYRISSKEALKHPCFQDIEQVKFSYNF

[7] = target: Protein kinase 7 (PK7), Plasmodium falciparum 3D7 (PF3D7_0213400) (UniProt Q7YTF7); assay: inhibition of Plasmodium PK7 catalytic activity – biochemical, TCAMS antimalarial set, Kinase-Glo luminescence (AID 1159587); conditions: recombinant PfPK7, Kinase-Glo ATP depletion luminescence
Protein kinase 7 (PK7), Plasmodium falciparum 3D7 (PF3D7_0213400), sequence (Q7YTF7 1-343): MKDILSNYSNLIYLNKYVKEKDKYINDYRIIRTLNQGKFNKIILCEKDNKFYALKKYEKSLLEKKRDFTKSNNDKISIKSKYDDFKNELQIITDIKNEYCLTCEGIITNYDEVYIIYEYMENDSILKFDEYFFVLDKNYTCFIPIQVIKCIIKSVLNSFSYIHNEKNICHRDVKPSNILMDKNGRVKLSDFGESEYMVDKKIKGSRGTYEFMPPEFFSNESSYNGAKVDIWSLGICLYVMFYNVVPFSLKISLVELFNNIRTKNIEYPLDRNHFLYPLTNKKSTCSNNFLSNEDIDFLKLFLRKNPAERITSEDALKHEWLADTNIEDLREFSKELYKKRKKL

[8] = target: Calcium-dependent protein kinase 4 (Plasmodium falciparum (isolate 3D7)) (UniProt Q8IBS5); assay: PfCDPK4 kinase inhibitors, biochemical, TCAMS library (AID 1159588; cut-off not given, nearly all actives have IC50 up to about 0.91 µM); conditions: recombinant PfCDPK4, Kinase-Glo ATP depletion luminescence
Calcium-dependent protein kinase 4 (Plasmodium falciparum (isolate 3D7)), sequence (Q8IBS5 whole entry, looked up): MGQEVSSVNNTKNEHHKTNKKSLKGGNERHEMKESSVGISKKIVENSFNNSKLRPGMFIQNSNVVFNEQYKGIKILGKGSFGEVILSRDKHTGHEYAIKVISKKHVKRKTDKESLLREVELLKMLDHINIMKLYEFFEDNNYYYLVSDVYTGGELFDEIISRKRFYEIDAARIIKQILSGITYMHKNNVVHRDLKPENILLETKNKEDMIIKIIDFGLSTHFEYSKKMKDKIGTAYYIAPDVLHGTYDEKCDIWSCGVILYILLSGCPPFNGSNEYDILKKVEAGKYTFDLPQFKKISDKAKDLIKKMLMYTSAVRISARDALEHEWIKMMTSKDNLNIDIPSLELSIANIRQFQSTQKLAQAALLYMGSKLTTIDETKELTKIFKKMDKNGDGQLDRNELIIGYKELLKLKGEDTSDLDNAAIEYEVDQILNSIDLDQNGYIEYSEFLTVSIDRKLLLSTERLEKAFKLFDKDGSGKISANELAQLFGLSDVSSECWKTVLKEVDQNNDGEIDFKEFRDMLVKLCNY

CCCC1CCNC(C(O)c2ccnc3ccc(OC)cc23)C1 (stereo not given)
active: growth inhibition [1] 78% | growth inhibition [4] 98%
inactive: inhibition [2] -15% | inhibition [3] -3% | outcome [5] | outcome [6] | outcome [7] | outcome [8]

COc1cccc(Nc2nc(C)cc(NC3CCCC3)n2)c1
inactive: inhibition [2] 41% | inhibition [3] 1% | outcome [5] | outcome [6] | outcome [7] | outcome [8]
active: growth inhibition [1] 79% | growth inhibition [4] 101%

Cc1cc(C)c(-c2n[nH]c3c2C(c2cccc(Cl)c2)N(Cc2ccco2)C3=O)c(O)c1 (stereo not given)
inactive: inhibition [2] -3% | inhibition [3] -1% | outcome [5] | outcome [6] | outcome [7] | outcome [8]
active: growth inhibition [1] 89% | growth inhibition [4] 96%

O=C(/C=C/c1ccc(Cl)c(Cl)c1)NCCCCCN1CCC(NC(=O)Nc2cc(Cl)ccc2Cl)CC1
inactive: growth inhibition [1] 31% | inhibition [3] 0% | outcome [5] | outcome [6] | outcome [7] | outcome [8]
active: inhibition [2] 99% | growth inhibition [4] 99%

Cc1cc(NN=Cc2cccc(F)c2)c2ccc(F)cc2n1
inactive: inhibition [2] 2% | inhibition [3] -2% | outcome [5] | outcome [6] | outcome [7] | outcome [8]
active: growth inhibition [1] 99% | growth inhibition [4] 101%

CC(C)(C)c1ccc(S(=O)(=O)Nc2cc(Cl)ccc2Cn2ccc(N3CCNCC3)nc2=O)cc1
inactive: inhibition [2] -9% | inhibition [3] 2% | outcome [5] | outcome [6] | outcome [7] | outcome [8]
active: growth inhibition [1] 74% | growth inhibition [4] 95%

O=C(Cc1ccc(F)cc1)NC1CCN(c2ccnc3cc(Cl)ccc23)C1 (stereo not given)
active: growth inhibition [1] 85% | growth inhibition [4] 99%
inactive: inhibition [2] -1% | inhibition [3] 1% | outcome [5] | outcome [6] | outcome [7] | outcome [8]

C[C@H]1[C@H](c2cccc(Cl)c2)OCC(C)(C)N1C(=O)CCN1CCCCC1
active: growth inhibition [4] 88%
inactive: growth inhibition [1] 5% | inhibition [2] 2% | inhibition [3] -1% | outcome [5] | outcome [6] | outcome [7] | outcome [8]

CN(C)c1ccc(-c2ccc(C(=O)NC3CCN(Cc4ccc5c(c4)OCCO5)CC3)s2)cc1
inactive: inhibition [2] 36% | inhibition [3] -2% | outcome [5] | outcome [6] | outcome [7] | outcome [8]
active: growth inhibition [1] 73% | growth inhibition [4] 100%

Fc1ccc2nccc(NN=Cc3ccccc3Cl)c2c1
active: growth inhibition [4] 100%
inactive: growth inhibition [1] 39% | inhibition [2] 3% | inhibition [3] 0% | outcome [5] | outcome [6] | outcome [7] | outcome [8]

COc1ccc2c(=O)c(I)c(C)[nH]c2c1
active: growth inhibition [1] 96% | growth inhibition [4] 96%
inactive: inhibition [2] 27% | inhibition [3] 4% | outcome [5] | outcome [6] | outcome [7] | outcome [8]

Cc1cc(N)c2cc(NC(=O)/C=C/c3ccccc3)ccc2n1
active: growth inhibition [1] 68% | growth inhibition [4] 102%
inactive: inhibition [2] 20% | inhibition [3] 0% | outcome [5] | outcome [6] | outcome [7] | outcome [8]

CC(C)c1sc(N2CCCCC2)nc1C(=O)Nc1ccc(F)cc1C(F)(F)F
active: growth inhibition [1] 98% | growth inhibition [4] 100%
inactive: inhibition [2] -1% | inhibition [3] 0% | outcome [5] | outcome [6] | outcome [7] | outcome [8]

O=C(Nc1ccc(-c2cccc(-c3nc4ccc(C(F)(F)F)cc4[nH]3)c2)cc1)c1ccc(=O)[nH]n1
inactive: growth inhibition [1] 13% | inhibition [3] -4% | outcome [5] | outcome [6] | outcome [7] | outcome [8]
active: inhibition [2] 72% | growth inhibition [4] 87%

Cc1noc(C)c1C(=O)N1CCc2cc3nccc(N4CCN5CCC[C@H]5C4)c3cc21
inactive: growth inhibition [1] 9% | inhibition [2] 7% | inhibition [3] -5% | outcome [5] | outcome [6] | outcome [7] | outcome [8]
active: growth inhibition [4] 93%

C=CCc1cc(C)ccc1OCCCON1C(N)=NC(N)=NC1(C)C
active: growth inhibition [1] 96% | inhibition [2] 64% | growth inhibition [4] 96%
inactive: inhibition [3] -6% | outcome [5] | outcome [6] | outcome [7] | outcome [8]

Cc1ccc(NC(=O)NC2CCN(CCCCCNC(=O)/C=C/c3ccc(Cl)c(Cl)c3)CC2)cc1
active: growth inhibition [4] 102%
inactive: growth inhibition [1] 19% | inhibition [2] 41% | inhibition [3] -2% | outcome [5] | outcome [6] | outcome [7] | outcome [8]

CCN(CC)CCN(Cc1ccc(-c2ccc(C(F)(F)F)cc2)cc1)C(=O)Cn1c(CCc2ccc(F)cc2)nc(=O)c2ccccc21
inactive: inhibition [2] 42% | inhibition [3] -3% | outcome [5] | outcome [6] | outcome [7] | outcome [8]
active: growth inhibition [1] 58% | growth inhibition [4] 97%

O=C(CSc1nccn1C1CCCCC1)Nc1cc(C(F)(F)F)ccc1Cl
inactive: inhibition [2] 2% | inhibition [3] -1% | outcome [5] | outcome [6] | outcome [7] | outcome [8]
active: growth inhibition [1] 95% | growth inhibition [4] 96%

CN1CC=C(c2csc3ccc(NC(=O)Nc4ccc(-c5ccncc5)c5ccccc45)cc23)CC1
active: growth inhibition [1] 99% | growth inhibition [4] 93%
inactive: inhibition [2] 20% | inhibition [3] 1% | outcome [5] | outcome [6] | outcome [7] | outcome [8]

Cc1nc(-c2cccc(C(=O)NC3CCC(CCN4CCc5ccc(-c6cccnc6)cc5CC4)CC3)c2)no1 (stereo not given)
inactive: growth inhibition [1] 4% | inhibition [2] 17% | inhibition [3] -1% | outcome [5] | outcome [6] | outcome [7] | outcome [8]
active: growth inhibition [4] 98%

Cc1cccc2[nH]c(-c3ccc(-c4cccc(CN5CCCCC5)c4)s3)nc12
inactive: inhibition [2] 11% | inhibition [3] -2% | outcome [5] | outcome [6] | outcome [7] | outcome [8]
active: growth inhibition [1] 92% | growth inhibition [4] 100%

O=C(Nc1ccc(OC2CCN(Cc3ccc(F)cc3)CC2)c(Cl)c1)c1ccsc1
active: growth inhibition [1] 90% | growth inhibition [4] 94%
inactive: inhibition [2] 5% | inhibition [3] 7% | outcome [5] | outcome [6] | outcome [7] | outcome [8]

Cc1noc(C)c1CN1Cc2ccccc2OC2(CCN(Cc3c[nH]c4cnccc34)CC2)C1
inactive: growth inhibition [1] 12% | inhibition [2] 19% | inhibition [3] -2% | outcome [5] | outcome [6] | outcome [7] | outcome [8]
active: growth inhibition [4] 89%

Cc1ccc(NC(=O)c2nc(N3CCN(c4ccncc4)CC3)ccc2Cl)cc1F
inactive: inhibition [3] -5% | outcome [5] | outcome [6] | outcome [7] | outcome [8]
active: growth inhibition [1] 57% | inhibition [2] 51% | growth inhibition [4] 100%

CCN(CC)CCCOC(=O)c1ccc2c(c1)-c1ccc(C(=O)OCCCN(CC)CC)c3cccc-2c13
inactive: inhibition [2] 22% | inhibition [3] -3% | outcome [5] | outcome [6] | outcome [7] | outcome [8]
active: growth inhibition [1] 96% | growth inhibition [4] 98%

CC(CN(C)C)C(=O)Nc1ccc(-c2cccc(-c3nc4ccc(C(F)(F)F)cc4[nH]3)c2)cc1 (stereo not given)
inactive: inhibition [2] 30% | inhibition [3] -1% | outcome [5] | outcome [6] | outcome [7] | outcome [8]
active: growth inhibition [1] 85% | growth inhibition [4] 101%

CC(C)=CC1C(C(=O)n2c(N)nc3ccccc32)C1(C)C (stereo not given)
active: growth inhibition [4] 99%
inactive: growth inhibition [1] 3% | inhibition [2] 16% | inhibition [3] -6% | outcome [5] | outcome [6] | outcome [7] | outcome [8]

CC1(C)N=C(N)N=C(N)N1c1cc(Cl)c(Cl)c(Cl)c1
inactive: growth inhibition [1] 31% | inhibition [3] -7% | outcome [5] | outcome [6] | outcome [7] | outcome [8]
active: inhibition [2] 68% | growth inhibition [4] 93%

COc1cc2nc(N3CCN(C(=O)c4ccc(N(C(=O)OC(C)(C)C)C(=O)OC(C)(C)C)cc4)CC3)nc(N)c2cc1OC
inactive: growth inhibition [1] 19% | inhibition [2] 12% | inhibition [3] 1% | outcome [5] | outcome [6] | outcome [7] | outcome [8]
active: growth inhibition [4] 96%

COc1cc(NC(=O)c2c(-c3c(F)cccc3Cl)noc2C)c(OC)cc1Cl
active: growth inhibition [4] 89%
inactive: growth inhibition [1] 17% | inhibition [2] -12% | inhibition [3] 5% | outcome [5] | outcome [6] | outcome [7] | outcome [8]

O=C(Nc1ccc(Cl)c(Cl)c1)Nc1ccc2nccc(N3CCN(Cc4ccccc4)CC3)c2c1
inactive: inhibition [2] 31% | inhibition [3] 1% | outcome [5] | outcome [6] | outcome [7] | outcome [8]
active: growth inhibition [1] 100% | growth inhibition [4] 101%

Cc1cccc2[nH]c(-c3ccc(-c4cccc(CN5CCC(C(N)=O)CC5)c4)s3)nc12
active: growth inhibition [4] 86%
inactive: growth inhibition [1] 16% | inhibition [2] 1% | inhibition [3] 4% | outcome [5] | outcome [6] | outcome [7] | outcome [8]

CN(c1ncc(-c2cccc(CNCc3ccccc3O)c2)cn1)C1CCCCC1
active: growth inhibition [1] 71% | growth inhibition [4] 95%
inactive: inhibition [2] 12% | inhibition [3] 3% | outcome [5] | outcome [6] | outcome [7] | outcome [8]

CC(C)(C)NC(=O)c1ccc(Oc2ccc(OC(F)(F)F)cc2)c(NC(=O)C(C)(C)C)c1
active: growth inhibition [4] 89%
inactive: growth inhibition [1] 2% | inhibition [2] -11% | inhibition [3] 3% | outcome [5] | outcome [6] | outcome [7] | outcome [8]

CCCC/C=C(\Cl)c1ccc(O)c2c1C[C@H]1C[C@H]3[C@H](N(C)C)C(=O)C(C(N)=O)=C(O)[C@@]3(O)C(=O)C1=C2O
inactive: inhibition [2] 16% | inhibition [3] -4% | outcome [5] | outcome [6] | outcome [7] | outcome [8]
active: growth inhibition [1] 98% | growth inhibition [4] 90%

CCC(C)CN1CCN(c2ccc(NC(=O)c3cccs3)cc2)C(C)C1 (stereo not given)
active: growth inhibition [1] 95% | growth inhibition [4] 95%
inactive: inhibition [2] -4% | inhibition [3] -2% | outcome [5] | outcome [6] | outcome [7] | outcome [8]

O=C(Cc1cccnc1)Nc1cccc(-c2cccc(-c3nc4ccc(C(F)(F)F)cc4[nH]3)c2)c1
active: growth inhibition [4] 99%
inactive: growth inhibition [1] 38% | inhibition [2] 42% | inhibition [3] -7% | outcome [5] | outcome [6] | outcome [7] | outcome [8]

CC(Cc1ccc(Cl)cc1)Nc1nc(NC2CCCC2)nc(N2CCC(C#N)(c3ccccc3)CC2)n1 (stereo not given)
inactive: inhibition [2] 15% | inhibition [3] -6% | outcome [5] | outcome [6] | outcome [7] | outcome [8]
active: growth inhibition [1] 95% | growth inhibition [4] 99%

Cc1cccc(C(=O)Nc2ccnc(N3CCC(N(C)Cc4ccccc4)CC3)c2)c1
inactive: growth inhibition [1] 2% | inhibition [2] 12% | inhibition [3] -1% | outcome [5] | outcome [6] | outcome [7] | outcome [8]
active: growth inhibition [4] 93%
